# Measurements reported in ChEMBL document CHEMBL3433997, “St. Jude Leishmania screening dataset” (2016).
# Columns and labels:
# Assay type in all cases: functional
# [1] = molecular target: Solute carrier family 2, facilitated glucose transporter member 1 (Homo sapiens) (UniProt P11166); assay: ST_JUDE_LEISH: Cytotoxicity at 2uM final concentration against transgenic Leishmania Mexicana promastigotes LmGLUT1 that are glucose transport deficient and complemented with the human glucose transporter GLUT1. Activity is measured by DNA content using SYBR green in vitro
# [2] = molecular target: Hexose transporter 1 (Plasmodium falciparum) (UniProt O97467); assay: ST_JUDE_LEISH: Cytotoxicity at 2uM final concentration against transgenic Leishmania Mexicana promastigotes LmPfHT that are glucose transport deficient and complemented with the Plasmodium falciparum hexose transporter. Activity is measured by DNA content using SYBR green in vitro
# [3] = molecular target: Glucose transporter (Leishmania mexicana) (UniProt O61059); assay: ST_JUDE_LEISH: Cytotoxicity at 2uM final concentration against transgenic Leishmania Mexicana promastigotes LmGT2 that are glucose transport deficient and complemented with the L. Mexicana glucose transporter 2. Activity is measured by DNA content using SYBR green in vitro
# Solute carrier family 2, facilitated glucose transporter member 1 (Homo sapiens), sequence (P11166 whole entry): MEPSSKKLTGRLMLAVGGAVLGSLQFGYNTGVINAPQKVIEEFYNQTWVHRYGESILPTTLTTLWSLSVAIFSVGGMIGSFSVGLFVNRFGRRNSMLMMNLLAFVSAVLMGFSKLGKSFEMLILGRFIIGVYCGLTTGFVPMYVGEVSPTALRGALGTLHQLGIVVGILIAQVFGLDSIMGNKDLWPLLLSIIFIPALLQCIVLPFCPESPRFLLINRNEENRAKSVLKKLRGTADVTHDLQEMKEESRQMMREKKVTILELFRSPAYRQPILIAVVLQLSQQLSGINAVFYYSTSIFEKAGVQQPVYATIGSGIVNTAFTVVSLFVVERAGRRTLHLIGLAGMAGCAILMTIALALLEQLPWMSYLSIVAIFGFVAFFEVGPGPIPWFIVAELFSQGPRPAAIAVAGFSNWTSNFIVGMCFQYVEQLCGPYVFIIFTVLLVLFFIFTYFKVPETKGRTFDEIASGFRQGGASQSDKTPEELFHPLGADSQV
Structure (SMILES),inhibition [1],inhibition [2],inhibition [3]
O=C(/C=C/c1ccc(Br)cc1)NCCCCCN1CCC(c2c[nH]c3ccccc23)CC1,25.2%,17.3%,12.7%
CN(C)C(=O)O[C@@H]1CN[C@H](C#Cc2cc3ncnc(Nc4ccc5c(cnn5Cc5cccc(F)c5)c4)c3s2)C1,10.1%,9.66%,10.1%
CC(CN1CCN(C)CC1)C(=O)Nc1cccc(-c2cccc(-c3nc4ccccc4[nH]3)c2)c1 (stereo not given),4.45%,4.44%,2.44%
O=C(Nc1ccc2c(c1)CCC2)c1ccc(CN2CCCN(Cc3cccc(O)c3)CC2)cc1,11.2%,12.1%,9.95%
CCCN(CCC)CCCNc1ccc(C(=O)Nc2ccc(C)c(F)c2)cc1[N+](=O)[O-],76.3%,74.6%,74%
